Shiga inhibitor: Shiga toxin inhibition. Vero cells, Shiga toxin protein synthesis inhibition reporter. inhibition, % at 38.7 µM. 290,000 tested, 9.2% active. AID 2315; in the data active = inhibition mostly above about 28%, no sharp cut-off; inactive = mostly below about 43%
AmpC no deterg: inhibitors of E. coli AmpC beta-lactamase without detergent | AmpC nitrocefin hydrolysis, absorbance 480 nm, 0.0001% Triton | Potency, µM (titrated, usually from 57.1 µM), usual class: inhibitors | 330,000 tested, 0.52% active; also: nearly all actives have a fitted effect of over 20% in size
Target sequence (P00811 whole entry, looked up): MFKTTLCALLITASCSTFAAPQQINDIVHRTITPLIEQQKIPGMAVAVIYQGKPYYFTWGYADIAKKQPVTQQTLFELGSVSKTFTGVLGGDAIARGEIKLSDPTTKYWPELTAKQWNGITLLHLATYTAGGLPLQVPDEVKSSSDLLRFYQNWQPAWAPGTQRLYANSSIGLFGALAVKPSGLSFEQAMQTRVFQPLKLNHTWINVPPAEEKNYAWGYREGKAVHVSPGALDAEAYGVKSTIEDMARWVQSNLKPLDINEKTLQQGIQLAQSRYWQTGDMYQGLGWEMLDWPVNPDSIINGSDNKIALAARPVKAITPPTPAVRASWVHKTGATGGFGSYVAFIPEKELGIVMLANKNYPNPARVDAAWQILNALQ
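AmpC (5.3 nM in the dispensed reagent) in 20 mM phosphate pH 7.0 with 0.01% (detergent screen) or 0.0001% Triton X-100 was preincubated with compounds for 15 min at room temperature. Nitrocefin was then added from an 800 uM solution, and hydrolysis was followed at 480 nm.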
SARS PLpro yeast: blocks SARS-CoV papain-like protease in a yeast assay | S. cerevisiae expressing SARS-CoV PLpro, growth rescue | 330,000 tested, 0.19% active | Potency, µM (top dose mostly 32.9 µM), most hits filed as activators; calls by dose curve; also: nearly all actives have a fitted effect of over 55% in size
AmpC detergent: AmpC beta-lactamase inhibition with detergent present. AmpC hydrolysis of nitrocefin, absorbance 480 nm, 0.01% Triton. Potency, µM (doses to about 114 µM), hits mostly inhibitors. 370,000 tested, 0.041% active. AID 485294; also: nearly all actives have a fitted effect of over 25% in size
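AmpC (5.3 nM in the dispensed reagent) in 20 mM phosphate pH 7.0 with 0.01% (detergent screen) or 0.0001% Triton X-100 was preincubated with compounds for 15 min at room temperature. Nitrocefin was then added from an 800 uM solution, and hydrolysis was followed at 480 nm.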
AMA1-RON2 inh: disrupts binding of P. falciparum AMA1 to RON2; AlphaScreen AMA1-biotinylated RON2 peptide binding; 360,000 tested, 0.2% active; Potency, µM (top dose mostly 58.2 µM), actives largely listed as inhibitors; AID 720542; also: nearly all actives have a fitted effect of over 45% in size
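AMA1 (3D7) with his tag at 25 nM final met compounds first, then biotinylated RON2 peptide at 25 nM; detection used donor plus acceptor beads, 10 µg/mL apiece, read by AlphaScreen after 30 min at room temperature.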
CHX counter: affects cycloheximide protein synthesis inhibition readout, counter-screen; cell reporter, cycloheximide protein synthesis inhibition counterscreen; max response, %; 300,000 tested, 12% active; AID 2314; in the data active = max response mostly above about 13%, no sharp cut-off; inactive = mostly below about 14%; also: read at 38.3 µM for the half of the compounds with a filed dose
A number is an active result; – = inactive; ? = inconclusive; · = no result shown; + = active, no number; [ ] = another dose, or the depositor's remark. The sample as a whole holds a higher share of hits than the screen did. Unless noted, calls follow the shape of the dose curve; as a rule, active = well fitted curve in the direction sought with a large enough effect; inconclusive = small, poorly fitted or top-dose-only effect, or another doubt; inactive = no such curve, though single readings can be large; an effect the other way counts as inactive or inconclusive.

SMILES | Shiga inhibitor | AmpC no deterg | SARS PLpro yeast | AmpC detergent | AMA1-RON2 inh | CHX counter
COc1ccc2sc(N(CCCN(C)C)C(=O)c3ccc(S(=O)(=O)N4CCCc5ccccc54)cc3)nc2c1 | · | – | – | – | – | ·
CN(C)CCN1C(=O)c2oc3ccccc3c(=O)c2C1c1ccccc1 (centres undefined) | – | – | – | ? | · | –
O=C(N/N=C\c1ccccn1)c1cccc(C(=O)N/N=C\c2ccccn2)n1 | · | · | · | · | – | ·
COc1ccc(-c2nnc(SCC(=O)NCc3ccco3)o2)cc1 | 92.0 | – | – | – | – | 22.2
CCOc1ccc(NC(=O)CSc2nnc(C3CC3)n2C)cc1 | – | – | – | – | – | –
CC(C)(C)C1CCc2onc(C(=O)Nc3cnn(Cc4ccc(F)cc4)c3)c2C1 (centres undefined) | – | – | – | – | – | –
COc1ccc(C2=C3C(=O)OCC3Cc3ncn(Cc4ccccc4)c32)cc1 (centres undefined) | · | – | – | – | – | ·
Oc1ccc(/C=N/Nc2ccc(C(F)(F)F)cn2)cc1 | 124 | – | – | – | – | 37
Cn1c(N)c(C(=O)COC(=O)CCC(=O)c2cccs2)c(=O)n(C)c1=O | – | – | – | ? | – | –
CCOC(=O)c1cnc(-c2ccccc2)nc1N1CCOCC1 | – | – | – | – | – | –
NC(=O)c1ccc(-c2noc(-c3ccccc3F)n2)cc1 | · | – | – | – | · | ·
C=C(C)CSc1nc2c(cc1C#N)CCC2 | – | – | – | ? | – | –
CC(=O)Nc1ccc(-c2csc(Nc3ccccn3)n2)cc1 | 52 | – | – | – | – | 48
COc1ccc(NC(=O)COc2ccccc2Cc2ccccc2)cn1 | · | – | – | ? | – | ·
CCOc1ccc(C(c2c(NC(=O)c3ccccc3)sc(C)c2C)N2CCN(CCO)CC2)cc1 (centres undefined) | – | – | ? | – | – | 15.6
CC(C)c1ccc(/C=N\NC(=O)c2ccc(Cn3cccn3)o2)cc1 | 71 | – | – | ? | – | 54
Cc1cc(CN(C)C)c(OC(=O)N(C)C)cc1C | – | – | – | – | – | –
COc1ccc(S(=O)(=O)N2CCC(C(=O)NCc3cccc(OC)c3)CC2)cc1 | – | – | – | – | – | –
Cc1ccc2nc(SCc3nnc(-c4cccs4)o3)[nH]c2c1 | – | – | – | – | – | –
CCCOc1ccccc1OCC(=O)Nc1ccc(S(=O)(=O)N2CCCCC2)cc1 | · | – | – | – | – | ·
CCOc1ccc(-c2n[nH]c(=S)o2)cc1 | – | – | – | – | – | 20.5
CCOC(=O)C1C(=O)NC(c2ccccc2)=NC1c1ccc(F)cc1 (centres undefined) | – | – | – | – | – | –
COc1ccc(C(=O)N[C@H](C(=O)Nc2ccc(OC)nc2)C(C)C)cc1 | – | – | – | – | – | 15
CC(C)=CC(=O)Nc1ccc(OCc2ccccc2)cc1 | 126 | – | – | – | – | 53
COc1ccc2sc3ccccc3c(=O)c2c1OC | 71 | – | – | – | – | 34
SMILES | Shiga inhibitor | AmpC no deterg | SARS PLpro yeast | AmpC detergent | AMA1-RON2 inh | CHX counter
CCN(Cc1cnn(C)c1)C(=O)c1cc(COc2ccc(F)cc2F)on1 | – | – | – | – | – | 15
O=C(CSCCO)Nc1ccc(C23CC4CC(CC(C4)C2)C3)cc1 | 53 | – | – | ? | – | 24
O=C(NCc1ccccc1Cl)c1ccc(-c2ccccc2)cc1 | 47 | – | – | ? | – | 22
COC(=O)c1c(-c2ccccc2)c[nH]c1C | 82 | – | – | – | – | 24
C1=CN2CCC1C(c1ccccc1)C2 (centres undefined) | – | – | – | – | – | –
COCc1nnc(NC(=O)c2ccco2)s1 | – | – | – | ? | – | –
Cc1ccc(Nc2nc(-c3cccs3)cs2)nc1 | – | –[2.29 µM] | – | – | – | 31
CN(C(=O)C1CCOC1)c1nnc(-c2cnccn2)s1 (centres undefined) | – | – | – | – | – | 16.3
Cn1nnc2cc(C(=O)Nc3ccc(Cl)cc3)ccc21 | – | – | – | – | – | –
CC(C)Oc1cccc(-c2cc(C(=O)N3CCN(S(C)(=O)=O)CC3)c3ccccc3n2)c1 | – | – | – | – | – | 37
O=C(c1ccco1)n1nc(NCc2ccccc2)nc1NCc1ccccc1 | 37 | – | – | – | – | 9.9
Cc1cc(=O)oc2cc(NC(=O)CCOc3ccccc3)ccc12 | 32 | – | – | – | – | 19
CN(C)c1ccc(NC(=O)Nc2ccc3c(c2)nnn3C)cc1 | · | – | – | ? | – | 32
CN(C)c1ccc(C(=O)OCc2ccc(Br)cc2)cc1 | 67 | – | – | – | – | –
Cc1ccc(S(=O)(=O)c2nc(C)oc2NCc2ccccc2)cc1 | – | – | – | 50µM | · | –
Cc1ccc(/C(O)=C/C(=O)C(=O)NNC(=O)C(O)(c2ccccc2)c2ccccc2)cc1 | – | – | – | – | – | –
CCCOc1cccc(-c2cc(C(=O)NN)c3ccccc3n2)c1 | – | 10µM | – | – | – | –
COC(=O)N1C(=O)[C@@](c2ccccc2)(C2CCCC2)N1C(=O)OC | – | – | · | ? | – | 18
O=C(/C=C/c1ccc(Cl)cc1)Nc1nccs1 | 70 | – | – | – | – | 54
Cc1ccc(S(=O)(=O)Nc2c(C)nc3nc(C)[nH]n3c2=O)c(C)c1 | – | – | – | – | – | –
Cc1cc(C)cc(OCC(=O)Nc2ccc(N3CCCCC3)cc2)c1 | · | – | – | – | – | ·
O=C(Nc1nnc(-c2ccc3c(c2)CCCC3)o1)c1ccccc1 | + | – | – | – | – | 20
CC1(C)CC(=O)C(C=Nc2cc(C(=O)c3ccccc3)ccc2N)=C(O)C1 | 101 | – | – | – | – | 24
COC(=O)CSc1nc2ccccc2o1 | – | – | – | – | – | –
COc1ccc(C2=CC(c3cccc(C)c3)n3nnnc3N2)cc1 (centres undefined) | – | · | · | – | · | 28
SMILES | Shiga inhibitor | AmpC no deterg | SARS PLpro yeast | AmpC detergent | AMA1-RON2 inh | CHX counter
COc1ccccc1C(=O)N/N=C(\C)CC(=O)Nc1ccc(Nc2ccccc2)cc1 | – | – | – | – | – | –
CC1(C)N=C(N)N=C(N)N1c1ccc(OCC(=O)N2CCOCC2)c(Cl)c1 | · | · | · | · | – | ·
Cc1ccc(NC(=S)Nc2cccc3ccccc23)cc1F | 81.1 | – | – | – | – | 41.9
Cc1ccc(F)cc1NC(=O)Cn1c(C)cc(C)c(C#N)c1=O | · | · | · | – | · | ·
Cc1ccc(NC(=O)CCC(=O)NNC(=O)c2cccs2)cc1C | – | – | – | – | – | –
COc1cccc(-c2cnc3c(NC=O)cc(-c4cc(C)c(O)c(C)c4)cn23)c1 | · | · | · | · | – | ·
Cc1ccc(C(=O)NCc2nc3ccccc3[nH]2)o1 | 97 | – | – | – | – | 34
COc1cccc(NC(=O)Nc2cccnc2)c1 | – | – | – | – | – | 13.8
NC(=O)c1ccccc1N/C=C/C(=O)c1cccs1 | 45 | – | ? | – | – | 44
